Compound activity (PubChem)
TRHR agonist – agonists of human TRH receptor | activation, % at 2 µM | 360,000 tested, 0.18% active | TRHR cells, calcium flux fluo-8, FDSS agonist mode | AID 493084
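TRHR-expressing cells loaded with fluo-8 calcium dye; 23 nL library compound pin-transferred, kinetic FDSS fluorescence (Ex 480/Em 530) recorded about 180 s for agonist-induced calcium release, before a 10 nM TRH EC20 addition for potentiator mode.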
D1 PAM – human D1 dopamine receptor positive modulation | potentiation, % at 10 µM | HEK293 TREx D1 cells, calcium flux, dopamine EC20 potentiation | P21728 | 360,000 tested, 0.036% active; in the data active = potentiation above about 30%
Target sequence (P21728 whole entry, looked up): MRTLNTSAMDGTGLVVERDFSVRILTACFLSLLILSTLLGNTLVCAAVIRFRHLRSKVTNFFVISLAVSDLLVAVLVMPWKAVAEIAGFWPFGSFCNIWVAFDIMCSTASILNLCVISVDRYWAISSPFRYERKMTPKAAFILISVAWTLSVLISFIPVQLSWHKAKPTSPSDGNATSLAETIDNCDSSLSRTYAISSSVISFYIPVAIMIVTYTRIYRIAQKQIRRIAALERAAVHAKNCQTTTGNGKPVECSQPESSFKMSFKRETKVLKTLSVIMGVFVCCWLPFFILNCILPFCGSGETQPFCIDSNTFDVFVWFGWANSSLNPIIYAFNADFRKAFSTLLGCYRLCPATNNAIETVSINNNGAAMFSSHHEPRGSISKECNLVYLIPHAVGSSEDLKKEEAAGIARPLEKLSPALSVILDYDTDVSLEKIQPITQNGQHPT
D1 ag – human D1 receptor agonism. P21728. HEK293 T-REx D1 cells, calcium flux, agonist mode. activation, % at 2 µM. 360,000 tested, 1% active
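Agonism was scored from calcium flux recorded over 180 s (1 read/s) after pintool compound addition, following a 10-cycle baseline. Cells were inducible force-coupled HEK293 TREx D1, plated overnight at 30 C and loaded with no-wash calcium dye.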
TRHR PAM – allosterically enhances the human TRH receptor | 360,000 tested, 0.66% active | TRHR cells, fluo-8 calcium fluorescence, EC20 TRH enhancement | enhancement, % at 2 µM; in the data active = enhancement above about 30%
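TRHR-expressing cells loaded with fluo-8 calcium dye were read kinetically (ex 480/em 530) during compound addition, then stimulated with an EC20 of TRH (10 nM final). Enhancement of the Gq-mediated intracellular calcium response was scored.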
D1 antagonist – antagonists of human D1 dopamine receptor; P21728; activity change, negative = inhibition, % at 10 µM; 360,000 tested, 3.2% active; HEK293 TREx D1 cells, calcium flux, dopamine EC80; hits give low values; in the data active = activity change below about -30%
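After overnight tetracycline induction at 30 C, force-coupled D1 HEK293 cells took up a no-wash calcium dye at room temperature. Compounds were added and monitored 180 s, and the response to EC80 dopamine was then recorded.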
Hits are given with their value; - = inactive; . = no result shown; ! = a repeat was not active. The list is not random: actives were taken first. Their share in the collection is about 4.7%. Cut-off read from the data, not from the text of the source, unless noted: active = activation above about 30%; inactive = the rest.

SMILES	TRHR agonist	D1 PAM	D1 ag	TRHR PAM	D1 antagonist
CSc1ccc(CCNC(=O)c2ccc(-c3nc(COc4ccc(C)cc4)c(C)o3)cc2)cc1	-	-	-	-	-
O=C(Nc1cccc2cccnc12)c1c(Cl)cc(Cl)cc1Cl	-	-	-	-	-
COc1cccc(CN(C(=O)COc2ccc(Cl)cc2)C2CCS(=O)(=O)C2)c1 (centres undefined)	-	-	-	-	-
CCN(CC(=O)Nc1cccc(S(=O)(=O)N(C)c2ccccc2)c1)Cc1ccccc1	-	-	-	-	-
O=c1c2c(nc3nc(NCc4ccccc4Cl)[nH]n13)CCC2	-	-	-	-	-36
COc1cc(-c2csc(NC3CCCCC3)n2)cc(OC)c1OC	-	-	-	-	-
CCOc1cccc(CNCCCSc2nnnn2C)c1	-	-	-	-	-
COc1ccc(N(C)S(=O)(=O)c2cccc(C(=O)NCc3ccc(C)cc3)c2)cc1	-	-	-	-	-32
Cc1ccnc2nc(C(=O)OCCOc3ccc(Cl)cc3)nn12	-	-	-	-	-37
Cn1nc(-c2ccc3c(c2)OCCO3)c2ccccc2c1=O	-	-	-	-	-34
Cc1ccc(Cn2ncc3c4sc(C)cc4n(C)c3c2=O)cc1	-	-	-	-	-
N/C(=N\OC(=O)c1ccncc1)c1cccc([N+](=O)[O-])c1	-	-	-	32	-
COc1ccc(C(=O)C(CCC(CNC(C)(C)C)C(=O)c2ccc(OC)cc2)CNC(C)(C)C)cc1 (centres undefined)	-	-	-	-	-37.1
CCc1ccc(NC(=O)C2=C(C)C(=O)OC23CCCCC3)cc1	-	-	-	-	-
Cc1ccc(C)c(N2CCN(C(=O)CCn3c(=O)c4cccn4c4cccnc43)CC2)c1	-	-	-	-	-
CCOc1ccc(-c2csc(-c3c(N)c(C(=O)c4ccc5c(c4)OCO5)n4ccccc34)n2)cc1	-	-	42	-	-
CCS(=O)(=O)N1CCN(c2ccccc2)CC1	-	-	-	32	-
O=C(O)c1ccc(Cl)c(NC(=O)C2CCCN2S(=O)(=O)c2cccc3nsnc23)c1 (centres undefined)	-	-	-	-	-40.3
CCOC(=O)/C(C#N)=C\c1cn(C)c2ccccc12	-	-	-	-	-31.9
COc1cccc(CNC(=O)c2ccc(-n3c(C)cc4c3CCC(C)C4)cc2)c1 (centres undefined)	-	-	-	-	-
CCN(CC)CCNC(=O)c1ccc(NC(C)=O)cc1	-	-	-	-	-34!
Clc1ccc2c(NCc3ccccc3)ccnc2c1	-	-	-	-	-38
Cc1cc(C)nc(Nc2nc3ccccc3o2)n1	-	-	-	-	-30.9
CCN(CC)CCNC(=O)c1ccc(NC(=O)Cc2cccc3ccccc23)cc1	-	-	-	-	-
COC(=O)c1ccc(N)c(CS(=O)(=O)c2ccc(Cl)cc2)c1	-	-	-	-	-
SMILES	TRHR agonist	D1 PAM	D1 ag	TRHR PAM	D1 antagonist
CC(=O)c1ccc(NC(=S)N2CCC(Cc3ccccc3)CC2)cc1	-	-	-	-	-35
C=CCC(Nc1ccccc1)c1ccc(OC)c(OC)c1 (centres undefined)	-	-	-	-	-40.3
Cc1[nH]n(-c2ccccc2)c(=O)c1N=Nc1ccccc1O	-	-	32	-	-
O=C(OCCN1C(=O)c2cccc3c(N4CCOCC4)ccc(c23)C1=O)c1ccc(Cl)cc1	-	-	92.9	-	-
CC1CCN(C(=S)c2ccc(O)cc2)CC1	-	-	-	-	-75
CN(C)CCCN(C(=O)c1ccc2ccccc2c1)c1nc2cc3c(cc2s1)OCO3	-	-	36	-	-
COc1cc(OC)c(NC(=O)NCCn2nnc3cc(S(=O)(=O)N(C)C)ccc32)cc1Cl	-	-	-	-	-
O=C(O)/C=C/c1cccnc1	-	-	-	-	-80
CC(=O)C1=C(O)C(=O)N(Cc2ccccc2)C1c1ccccc1F (centres undefined)	-	-	-	-	-
Cc1ccc2c(=O)cc(C(=O)Nc3nnc(CC(C)C)s3)oc2c1C	-	-	-	-	-
CCN(CC)CCNC(=O)c1ccc2c(=O)n3nc(Nc4cccc(Cl)c4C)sc3nc2c1	-	-	-	-	-55.9
COc1ccc(C2CC(=O)N(CC(=O)Nc3cccc(C)c3C)c3ccccc3S2)cc1OC (centres undefined)	-	-	-	-	-
CCN1CCN(C(=O)/C=C/c2cccc(Cl)c2)CC1	-	-	-	-	-
Cc1cccc(C)c1NC(=O)CSc1nc2ncccc2o1	-	-	-	-	-
COc1cccc(NC(=O)c2ccnc(N3CCC(C(=O)NCc4cc(OC)ccc4OC)CC3)c2)c1	-	-	-	-	-
Cc1ccc(-n2c(=O)c3c(cnn3C)n(Cc3ccc(Cl)cc3)c2=O)cc1	-	-	-	-	-
O=C(NCCCN1CCOCC1)c1ccc(/C=C2\Oc3ccccc3N(Cc3ccccc3F)C2=O)cc1	-	-	-	-	-
Cc1ccc(C(=O)NCCSc2c(C)[nH]c3ccccc23)cc1[N+](=O)[O-]	-	-	-	-	-69.7
Cc1ccc(NC(=O)CSc2nnc(C)s2)c(C)c1	-	-	-	-	-
CCc1ccc(C2CC(=O)Nc3cc4c(cc32)OCO4)cc1 (centres undefined)	-	-	-	-	-
O=C(CSc1nc2ccccc2c(=O)n1NC(=O)Cc1ccccc1)NCc1ccccc1	-	-	-	-	-32
COC(=O)c1sc(C(C)(C)C)cc1CS(=O)(=O)c1ccc(Cl)cc1	-	-	-	-	-40
CCOC(=O)c1ccc(NC(=O)Cn2nc(C)c3nn(-c4ccc(Cl)cc4)c(C)c3c2=O)cc1	-	-	-	34	-
CCOc1ccc(NC(=O)CN2CCN(CC(=O)Nc3ccc(Cl)c(C(F)(F)F)c3)CC2)cc1	-	-	-	36	-
CC(C)c1ccc(C(=O)Nc2cccnc2)cc1	-	-	-	-	-
COc1ccc(S(=O)(=O)Nc2ccc(NC(C)=O)cc2)cc1	-	-	-	-	-
COc1ccc(C2C(C(=O)c3ccccc3)N3c4ccccc4C=CC3C2[N+](=O)[O-])cc1 (centres undefined)	-	-	41.2	-	-
CCCCOc1ccc(C2c3c(oc4ccccc4c3=O)C(=O)N2c2nc(C)c(C(=O)OCC)s2)cc1OC (centres undefined)	-	-	-	-	-31
